# Test results as given in article PMC7862700, “An all-to-all approach to the identification of sequence-specific readers for epigenetic DNA modifications on cytosine”.
# Key:
# Assay in all cases: DAPPL (digital affinity profiling via proximity ligation, sequencing); 10 mM Tris-HCl pH 7.5, 50 mM NaCl, 1 mM DTT, 4% glycerol, room temperature, 30 min; GST-TFs on glutathione beads, 16-mer random dsDNA library, 0.1% formaldehyde crosslink after washing; high values mean tight binding
# [1] = target: T1, FEV (Homo sapiens, UniProt Q99581 1-238); settings: protein: recombinant; tags: N-terminal GST; dsDNA, one strand shown
# T1 sequence: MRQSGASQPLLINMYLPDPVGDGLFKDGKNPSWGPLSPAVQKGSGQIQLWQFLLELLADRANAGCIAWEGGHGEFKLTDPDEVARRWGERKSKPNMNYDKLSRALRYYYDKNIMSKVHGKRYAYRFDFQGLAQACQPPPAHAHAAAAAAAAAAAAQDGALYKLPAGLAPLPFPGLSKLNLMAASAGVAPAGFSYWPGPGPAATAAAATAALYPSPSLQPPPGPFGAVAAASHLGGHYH
# Method in brief: (§1)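 Beads coated with glutathione captured GST-fused human transcription factors that had been expressed in yeast, and the factors were then given DNA barcodes and pooled with a tag-only sample. The pools were incubated with 200 nmole of a random double-stranded 16-mer DNA library in Tris/NaCl/DTT/glycerol buffer for 30 min at room temperature, washed, crosslinked with 0.1% formaldehyde and proximity-ligated with BsaI/T4 ligase at 37 °C for 1 h. PCR amplification and Illumina NextSeq500 sequencing came last. Binding signal is each hexamer's read frequency for a factor divided by its frequency for the tag-only sample.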
# [2] = target: ETV5 (Homo sapiens, UniProt P41161 1-510); settings: protein: recombinant; tags: N-terminal GST; dsDNA, one strand shown
# ETV5, sequence (P41161 whole entry): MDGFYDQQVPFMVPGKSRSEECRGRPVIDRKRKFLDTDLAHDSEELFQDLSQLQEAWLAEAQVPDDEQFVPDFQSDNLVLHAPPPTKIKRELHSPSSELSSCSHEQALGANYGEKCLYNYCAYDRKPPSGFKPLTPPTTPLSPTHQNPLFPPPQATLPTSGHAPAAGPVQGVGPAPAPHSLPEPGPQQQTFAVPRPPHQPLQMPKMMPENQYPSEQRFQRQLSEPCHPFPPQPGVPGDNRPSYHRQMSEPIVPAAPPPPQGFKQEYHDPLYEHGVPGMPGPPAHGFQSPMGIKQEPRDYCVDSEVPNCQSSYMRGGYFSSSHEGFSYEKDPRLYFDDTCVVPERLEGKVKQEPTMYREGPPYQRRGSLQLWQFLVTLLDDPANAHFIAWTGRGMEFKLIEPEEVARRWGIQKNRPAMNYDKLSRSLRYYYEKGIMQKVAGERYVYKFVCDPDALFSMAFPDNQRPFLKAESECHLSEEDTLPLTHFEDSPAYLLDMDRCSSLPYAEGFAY
# Method in brief: as §1
# [3] = target: HSF1 (Homo sapiens, UniProt Q00613 1-529); settings: protein: recombinant; tags: N-terminal GST; chain copies: 3; dsDNA, one strand shown
# HSF1, sequence (Q00613 whole entry): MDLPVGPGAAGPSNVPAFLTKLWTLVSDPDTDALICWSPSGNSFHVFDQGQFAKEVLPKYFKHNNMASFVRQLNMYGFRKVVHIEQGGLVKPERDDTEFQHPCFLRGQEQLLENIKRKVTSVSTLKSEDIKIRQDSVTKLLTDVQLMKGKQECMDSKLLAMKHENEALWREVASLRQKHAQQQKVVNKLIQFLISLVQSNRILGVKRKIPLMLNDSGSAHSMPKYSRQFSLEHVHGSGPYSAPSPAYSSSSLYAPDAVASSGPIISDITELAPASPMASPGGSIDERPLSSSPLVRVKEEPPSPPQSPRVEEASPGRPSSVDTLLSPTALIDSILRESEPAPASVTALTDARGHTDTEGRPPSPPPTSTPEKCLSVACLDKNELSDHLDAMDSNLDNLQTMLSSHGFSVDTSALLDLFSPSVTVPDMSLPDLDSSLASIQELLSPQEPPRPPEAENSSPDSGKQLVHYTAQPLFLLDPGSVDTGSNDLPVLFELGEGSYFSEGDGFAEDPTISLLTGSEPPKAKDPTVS
# Method in brief: as §1
# [4] = target: T2, SPIC (Homo sapiens, UniProt Q8N5J4 1-248); settings: protein: recombinant; tags: N-terminal GST; dsDNA, one strand shown
# T2 sequence: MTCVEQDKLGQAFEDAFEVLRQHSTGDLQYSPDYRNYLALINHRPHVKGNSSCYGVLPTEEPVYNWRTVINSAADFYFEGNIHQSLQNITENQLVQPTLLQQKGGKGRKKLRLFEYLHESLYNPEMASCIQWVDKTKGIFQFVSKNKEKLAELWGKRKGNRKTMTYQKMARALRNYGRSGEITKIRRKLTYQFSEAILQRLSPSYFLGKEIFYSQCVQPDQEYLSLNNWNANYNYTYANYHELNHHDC
# Method in brief: as §1
# [5] = target: ELF4 (Homo sapiens, UniProt Q99607 1-663); settings: protein: recombinant; tags: N-terminal GST; dsDNA, one strand shown
# ELF4, sequence (Q99607 whole entry): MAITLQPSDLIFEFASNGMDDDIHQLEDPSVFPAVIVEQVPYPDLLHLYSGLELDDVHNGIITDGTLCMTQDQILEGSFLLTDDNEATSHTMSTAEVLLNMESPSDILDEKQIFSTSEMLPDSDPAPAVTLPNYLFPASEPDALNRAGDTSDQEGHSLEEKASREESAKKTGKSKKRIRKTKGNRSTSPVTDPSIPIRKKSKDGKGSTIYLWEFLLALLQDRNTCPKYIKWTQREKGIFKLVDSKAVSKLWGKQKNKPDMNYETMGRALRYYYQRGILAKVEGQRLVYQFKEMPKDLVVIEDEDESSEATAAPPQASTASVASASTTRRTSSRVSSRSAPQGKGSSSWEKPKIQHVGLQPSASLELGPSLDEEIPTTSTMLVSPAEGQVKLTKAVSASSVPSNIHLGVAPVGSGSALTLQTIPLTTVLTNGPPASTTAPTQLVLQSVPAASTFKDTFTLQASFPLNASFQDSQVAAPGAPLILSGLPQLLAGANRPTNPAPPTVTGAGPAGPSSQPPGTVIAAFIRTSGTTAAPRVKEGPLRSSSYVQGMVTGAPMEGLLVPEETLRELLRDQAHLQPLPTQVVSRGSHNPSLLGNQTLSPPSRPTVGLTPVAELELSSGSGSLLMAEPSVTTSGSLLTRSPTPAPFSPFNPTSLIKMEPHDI
# Method in brief: as §1
# [6] = target: T3, ELK4 (Homo sapiens, UniProt P28324-2 1-405); settings: protein: recombinant; tags: N-terminal GST; dsDNA, one strand shown
# T3 sequence: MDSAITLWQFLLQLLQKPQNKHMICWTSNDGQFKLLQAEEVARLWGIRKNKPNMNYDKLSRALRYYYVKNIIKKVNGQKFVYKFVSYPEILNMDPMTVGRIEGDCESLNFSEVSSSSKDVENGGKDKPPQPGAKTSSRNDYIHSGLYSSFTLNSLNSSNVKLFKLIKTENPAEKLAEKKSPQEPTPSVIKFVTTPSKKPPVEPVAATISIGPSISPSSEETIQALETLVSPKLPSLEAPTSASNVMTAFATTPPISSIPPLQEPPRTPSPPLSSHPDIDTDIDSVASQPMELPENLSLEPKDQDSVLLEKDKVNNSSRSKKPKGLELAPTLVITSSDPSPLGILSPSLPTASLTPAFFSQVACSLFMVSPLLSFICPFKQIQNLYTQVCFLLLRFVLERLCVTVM
# Method in brief: as §1
# [7] = target: T4, ETV2 (Homo sapiens, UniProt O00321 1-342); settings: protein: recombinant; tags: N-terminal GST; dsDNA, one strand shown
# T4 sequence: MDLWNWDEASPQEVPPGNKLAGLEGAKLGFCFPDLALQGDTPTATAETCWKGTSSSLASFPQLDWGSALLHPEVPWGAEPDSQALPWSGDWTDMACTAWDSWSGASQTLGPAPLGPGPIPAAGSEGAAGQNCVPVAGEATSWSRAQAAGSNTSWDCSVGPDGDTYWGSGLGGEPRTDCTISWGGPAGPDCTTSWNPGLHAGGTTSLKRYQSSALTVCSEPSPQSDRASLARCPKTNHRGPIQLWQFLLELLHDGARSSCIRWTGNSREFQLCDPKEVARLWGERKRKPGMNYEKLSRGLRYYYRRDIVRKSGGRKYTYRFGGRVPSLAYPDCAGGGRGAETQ
# Method in brief: as §1
# [8] = target: T5, ELF3 (Homo sapiens, UniProt P78545 1-371); settings: protein: recombinant; tags: N-terminal GST; dsDNA, one strand shown
# T5 sequence: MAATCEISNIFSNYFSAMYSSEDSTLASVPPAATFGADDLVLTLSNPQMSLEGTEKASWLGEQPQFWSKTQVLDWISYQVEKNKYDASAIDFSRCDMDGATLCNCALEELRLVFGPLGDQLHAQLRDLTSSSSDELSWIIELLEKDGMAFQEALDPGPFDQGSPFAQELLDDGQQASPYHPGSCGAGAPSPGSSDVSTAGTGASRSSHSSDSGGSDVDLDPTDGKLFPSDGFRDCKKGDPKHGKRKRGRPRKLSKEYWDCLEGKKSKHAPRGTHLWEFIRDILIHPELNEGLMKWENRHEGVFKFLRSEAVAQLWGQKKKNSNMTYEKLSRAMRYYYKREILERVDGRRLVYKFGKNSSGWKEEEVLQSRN
# Method in brief: as §1
# [9] = target: CRX (Homo sapiens, UniProt O43186 1-299); settings: protein: recombinant; tags: N-terminal GST; dsDNA, one strand shown
# CRX, sequence (O43186 whole entry): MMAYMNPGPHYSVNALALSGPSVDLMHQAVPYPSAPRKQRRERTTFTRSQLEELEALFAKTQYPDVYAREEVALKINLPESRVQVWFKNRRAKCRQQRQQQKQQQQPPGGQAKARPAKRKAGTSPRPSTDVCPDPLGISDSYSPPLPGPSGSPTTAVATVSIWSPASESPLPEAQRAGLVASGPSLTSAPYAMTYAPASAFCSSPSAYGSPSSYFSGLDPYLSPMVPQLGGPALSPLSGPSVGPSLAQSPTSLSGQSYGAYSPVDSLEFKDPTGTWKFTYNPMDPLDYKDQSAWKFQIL
# Method in brief: as §1
# [10] = target: ETV1 (Homo sapiens, UniProt P50549 1-477); settings: protein: recombinant; tags: N-terminal GST; dsDNA, one strand shown
# ETV1, sequence (P50549 whole entry): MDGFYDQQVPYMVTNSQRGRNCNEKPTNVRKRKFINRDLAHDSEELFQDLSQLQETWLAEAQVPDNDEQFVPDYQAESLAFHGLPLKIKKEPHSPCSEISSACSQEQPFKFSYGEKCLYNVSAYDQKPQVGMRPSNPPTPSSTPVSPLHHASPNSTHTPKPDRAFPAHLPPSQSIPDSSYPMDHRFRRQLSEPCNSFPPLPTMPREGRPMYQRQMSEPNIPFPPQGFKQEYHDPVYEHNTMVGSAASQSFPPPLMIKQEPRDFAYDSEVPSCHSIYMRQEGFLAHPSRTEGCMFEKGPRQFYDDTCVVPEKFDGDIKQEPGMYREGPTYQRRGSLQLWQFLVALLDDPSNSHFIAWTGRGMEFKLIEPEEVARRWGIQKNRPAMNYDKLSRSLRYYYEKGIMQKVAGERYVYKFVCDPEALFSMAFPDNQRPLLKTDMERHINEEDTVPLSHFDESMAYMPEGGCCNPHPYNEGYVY
# Method in brief: as §1
# [11] = target: T6, ERF (Homo sapiens, UniProt P50548 1-548); settings: protein: recombinant; tags: N-terminal GST; dsDNA, one strand shown
# T6 sequence: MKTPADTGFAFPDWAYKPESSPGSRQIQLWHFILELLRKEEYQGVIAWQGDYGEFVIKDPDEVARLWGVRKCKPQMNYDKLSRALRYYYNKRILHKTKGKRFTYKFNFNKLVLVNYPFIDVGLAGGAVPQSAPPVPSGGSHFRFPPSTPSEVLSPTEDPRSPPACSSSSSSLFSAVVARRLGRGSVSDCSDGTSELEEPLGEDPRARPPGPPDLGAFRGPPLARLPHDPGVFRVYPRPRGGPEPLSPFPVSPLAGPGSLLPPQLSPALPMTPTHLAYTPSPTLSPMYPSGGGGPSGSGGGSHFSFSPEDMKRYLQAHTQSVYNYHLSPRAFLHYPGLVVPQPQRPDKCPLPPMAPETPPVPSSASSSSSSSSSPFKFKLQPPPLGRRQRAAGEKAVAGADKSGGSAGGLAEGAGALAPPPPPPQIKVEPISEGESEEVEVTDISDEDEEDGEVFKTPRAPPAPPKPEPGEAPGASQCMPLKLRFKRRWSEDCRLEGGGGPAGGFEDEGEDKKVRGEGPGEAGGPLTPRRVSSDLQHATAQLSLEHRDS
# Method in brief: as §1
# [12] = target: T7, ETV3L (Homo sapiens, UniProt Q6ZN32 1-361); settings: protein: recombinant; tags: N-terminal GST; dsDNA, one strand shown
# T7 sequence: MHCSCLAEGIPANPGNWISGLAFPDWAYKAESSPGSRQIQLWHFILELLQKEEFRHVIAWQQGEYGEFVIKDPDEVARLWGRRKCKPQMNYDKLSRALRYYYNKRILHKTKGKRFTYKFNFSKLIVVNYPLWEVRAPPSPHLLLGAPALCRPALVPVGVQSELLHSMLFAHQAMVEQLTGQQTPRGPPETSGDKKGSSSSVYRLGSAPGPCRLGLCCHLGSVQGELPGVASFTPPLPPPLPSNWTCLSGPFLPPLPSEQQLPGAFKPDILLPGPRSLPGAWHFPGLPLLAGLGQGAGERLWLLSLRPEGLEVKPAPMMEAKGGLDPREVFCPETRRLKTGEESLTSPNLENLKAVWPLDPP
# Method in brief: as §1
# [13] = target: T8, ETS2 (Homo sapiens, UniProt P15036 1-469); settings: protein: recombinant; tags: N-terminal GST; dsDNA, one strand shown
# T8 sequence: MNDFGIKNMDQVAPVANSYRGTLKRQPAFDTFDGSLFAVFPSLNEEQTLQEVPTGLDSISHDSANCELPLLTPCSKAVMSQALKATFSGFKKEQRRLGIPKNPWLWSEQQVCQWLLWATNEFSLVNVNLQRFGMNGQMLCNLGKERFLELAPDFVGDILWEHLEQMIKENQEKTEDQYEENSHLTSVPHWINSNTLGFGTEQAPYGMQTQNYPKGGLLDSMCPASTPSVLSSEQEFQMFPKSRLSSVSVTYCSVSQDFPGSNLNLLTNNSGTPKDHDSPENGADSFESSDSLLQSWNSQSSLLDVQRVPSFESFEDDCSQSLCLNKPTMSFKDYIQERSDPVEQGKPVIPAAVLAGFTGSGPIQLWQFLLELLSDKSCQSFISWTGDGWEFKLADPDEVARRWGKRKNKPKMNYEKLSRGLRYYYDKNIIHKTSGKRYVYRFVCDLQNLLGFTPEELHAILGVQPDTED
# Method in brief: as §1
# [14] = target: T9, SPDEF (Homo sapiens, UniProt O95238 1-335); settings: protein: recombinant; tags: N-terminal GST; dsDNA, one strand shown
# T9 sequence: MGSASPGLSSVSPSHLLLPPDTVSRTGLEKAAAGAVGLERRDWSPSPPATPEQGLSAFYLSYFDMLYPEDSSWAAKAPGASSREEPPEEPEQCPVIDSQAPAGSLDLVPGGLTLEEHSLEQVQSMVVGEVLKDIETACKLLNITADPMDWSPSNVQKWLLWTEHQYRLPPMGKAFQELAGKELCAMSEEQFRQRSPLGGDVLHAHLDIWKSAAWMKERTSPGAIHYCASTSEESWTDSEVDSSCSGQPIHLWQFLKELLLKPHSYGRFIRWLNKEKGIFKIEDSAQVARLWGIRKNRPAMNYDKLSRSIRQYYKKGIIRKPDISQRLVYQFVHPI
# Method in brief: as §1
# [15] = target: T10, ETV7 (Homo sapiens, UniProt Q9Y603 1-341); settings: protein: recombinant; tags: N-terminal GST; dsDNA, one strand shown
# T10 sequence: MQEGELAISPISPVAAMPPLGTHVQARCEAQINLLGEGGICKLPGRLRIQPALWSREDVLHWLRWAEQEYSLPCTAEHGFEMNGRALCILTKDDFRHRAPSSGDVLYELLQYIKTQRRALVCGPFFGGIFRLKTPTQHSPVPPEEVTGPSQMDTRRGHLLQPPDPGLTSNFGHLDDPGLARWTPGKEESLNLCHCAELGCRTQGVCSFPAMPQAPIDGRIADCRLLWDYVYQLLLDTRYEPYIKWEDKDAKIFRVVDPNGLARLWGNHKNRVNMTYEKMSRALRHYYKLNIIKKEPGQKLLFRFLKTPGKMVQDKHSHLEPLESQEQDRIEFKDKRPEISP
# Method in brief: as §1
# [16] = target: T11, ELF5 (Homo sapiens, UniProt Q9UKW6-2 1-255); settings: protein: recombinant; tags: N-terminal GST; dsDNA, one strand shown
# T11 sequence: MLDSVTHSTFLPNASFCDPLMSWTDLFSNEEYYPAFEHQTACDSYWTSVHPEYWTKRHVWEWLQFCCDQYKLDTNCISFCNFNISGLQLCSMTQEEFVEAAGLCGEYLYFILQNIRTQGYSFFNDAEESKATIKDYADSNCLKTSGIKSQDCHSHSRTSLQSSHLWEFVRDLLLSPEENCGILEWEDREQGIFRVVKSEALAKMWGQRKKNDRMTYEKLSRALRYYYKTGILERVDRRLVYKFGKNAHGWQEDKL
# Method in brief: as §1
# [17] = target: T12, ETV3 (Homo sapiens, UniProt P41162-2 1-143); settings: protein: recombinant; tags: N-terminal GST; dsDNA, one strand shown
# T12 sequence: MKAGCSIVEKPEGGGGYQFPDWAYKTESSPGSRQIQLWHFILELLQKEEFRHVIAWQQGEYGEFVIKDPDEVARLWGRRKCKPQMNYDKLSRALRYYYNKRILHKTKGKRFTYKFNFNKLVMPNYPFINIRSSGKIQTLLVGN
# Method in brief: as §1
# [18] = target: ETV6 (Homo sapiens, UniProt P41212 1-452); settings: protein: recombinant; tags: N-terminal GST; dsDNA, one strand shown
# ETV6, sequence (P41212 whole entry): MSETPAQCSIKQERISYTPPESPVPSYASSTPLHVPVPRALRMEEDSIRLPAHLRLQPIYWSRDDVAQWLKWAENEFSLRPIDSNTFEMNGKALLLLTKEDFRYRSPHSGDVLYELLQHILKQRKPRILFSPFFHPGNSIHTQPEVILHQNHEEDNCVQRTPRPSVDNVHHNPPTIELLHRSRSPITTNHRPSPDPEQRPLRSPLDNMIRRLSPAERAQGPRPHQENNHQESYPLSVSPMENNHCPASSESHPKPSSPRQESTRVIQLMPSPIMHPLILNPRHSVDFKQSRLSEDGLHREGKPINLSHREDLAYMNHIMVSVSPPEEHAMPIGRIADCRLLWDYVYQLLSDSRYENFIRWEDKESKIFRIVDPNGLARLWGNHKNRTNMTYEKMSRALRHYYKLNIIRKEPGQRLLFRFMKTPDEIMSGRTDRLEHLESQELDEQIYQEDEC
# Method in brief: as §1
sequence,measurement,setting,value
GAACCT,binding signal,[1],"1.03 fold enrichment (6-mer frequency, TF over GST control)"
same,binding signal,[2],"1.1 fold enrichment (6-mer frequency, TF over GST control)"
same,binding signal,[3],"1.45 fold enrichment (6-mer frequency, TF over GST control)"
same,binding signal,[4],"1.09 fold enrichment (6-mer frequency, TF over GST control)"
same,binding signal,[5],"1.17 fold enrichment (6-mer frequency, TF over GST control)"
same,binding signal,[6],"1.07 fold enrichment (6-mer frequency, TF over GST control)"
same,binding signal,[7],"1.25 fold enrichment (6-mer frequency, TF over GST control)"
same,binding signal,[8],"1.15 fold enrichment (6-mer frequency, TF over GST control)"
same,binding signal,[9],"1.06 fold enrichment (6-mer frequency, TF over GST control)"
same,binding signal,[10],"1.05 fold enrichment (6-mer frequency, TF over GST control)"
same,binding signal,[11],"1.04 fold enrichment (6-mer frequency, TF over GST control)"
same,binding signal,[12],"1.18 fold enrichment (6-mer frequency, TF over GST control)"
same,binding signal,[13],"1.14 fold enrichment (6-mer frequency, TF over GST control)"
same,binding signal,[14],"1.08 fold enrichment (6-mer frequency, TF over GST control)"
same,binding signal,[15],"1.19 fold enrichment (6-mer frequency, TF over GST control)"
same,binding signal,[16],"1.03 fold enrichment (6-mer frequency, TF over GST control)"
same,binding signal,[17],"1.1 fold enrichment (6-mer frequency, TF over GST control)"
same,binding signal,[18],"1.03 fold enrichment (6-mer frequency, TF over GST control)"
